HP1b chromo inh: blocks HP1-beta chromodomain binding to methylated histone tails; Potency, µM (series often up to 114 µM), usual class: inhibitors; AlphaScreen HP1-beta / biotin-H3K9me3 peptide binding; AID 540317; hit rate 0.56% among 390,000; further: nearly all actives have a fitted effect of over 70% in size
Target sequence (P83916 whole entry, looked up): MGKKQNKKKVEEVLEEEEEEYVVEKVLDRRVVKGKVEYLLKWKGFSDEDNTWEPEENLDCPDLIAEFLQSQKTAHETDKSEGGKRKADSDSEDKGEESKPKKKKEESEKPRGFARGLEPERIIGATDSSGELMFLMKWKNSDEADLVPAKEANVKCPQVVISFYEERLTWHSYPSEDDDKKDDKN
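Compound inhibition of the preformed complex between 50 nM HP1-beta and 50 nM biotinylated H3K9me3 peptide was read by AlphaScreen. Buffer was PBS pH 7.4 with 0.01% Tween-20. Incubations ran 30 min at room temperature, with 10 ug/mL donor/acceptor beads.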
PLK1 PBD inh: PLK1 (human) polo-box domain binding inhibition. P53350. Plk1 PBD binding of FITC phosphopeptide, fluorescence polarization. Potency, µM, hits mostly inhibitors. hit rate 2.8% among 360,000. AID 720504; further: series mostly up to about 57 µM; nearly all actives have a fitted effect of over 65% in size
KAT2A inh: GCN5L2 (KAT2A) acetyltransferase inhibition; Q92830; GCN5L2 HAT assay, ThioGlo1 CoA-SH fluorescence; Potency, µM (series often up to 58.9 µM), most hits filed as inhibitors; hit rate 0.21% among 390,000; AID 504327
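Compounds, pin-transferred from DMSO stocks, meet 20nM GCN5L2 for 15 min before the reaction begins with H3(1-25) peptide (75uM) and acetyl-CoA (70uM). Thiol-reactive ThioGlo1 reports CoA release over 20 min at room temperature.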
JMJD2A Tudor: inhibitors of human JMJD2A Tudor domain; hit rate 4.4% among 390,000; O75164; Potency, µM (titrated, usually from 114 µM), most hits filed as inhibitors; AlphaScreen JMJD2A-Tudor / H3K4me3 peptide binding; AID 504339; further: nearly all actives have a fitted effect of over 50% in size
PI5P4K alpha inh: blocks human PI5P4K alpha kinase activity; P48426; PI5P4Kalpha enzyme, ADP-Glo luminescence, 60 min; active compounds read low; max response, %; hit rate 1.2% among 330,000; AID 652105; active means max response of -50% or lower; inconclusive means between -30% and -50%; inactive means -30% or higher; further: value at the top dose of about 77 µM
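Controls without substrate or without enzyme flank wells where PI5P4Kalpha converts substrate using 5 microM ATP (final). Incubation lasts 60 minutes at room temperature; ADP formed is read by ADP-Glo luminescence.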
BAZ2B block: blocks human BAZ2B | AlphaScreen BAZ2B-H3K14Ac peptide displacement | AID 504333 | hit rate 4.4% among 360,000 | Potency, µM (doses to about 114 µM), hits mostly inhibitors; further: nearly all actives have a fitted effect of over 60% in size
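Complex of BAZ2B and biotin-H3K14Ac (50 nM apiece) forms over 30 min at RT, then faces library compounds up to 110 uM for another 30 min; AlphaScreen beads added, 20 min dark incubation, luminescence read.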
Of the large screens only hits and unclear results are named; the others gave an inactive call. Only some compounds are listed: those with a hit (about 7% of all), similar ones and a draw of the others. Unless noted, the call rests on the fitted dose curve; in most records, active means well fitted curve in the direction sought with a large enough effect; inconclusive means small, poorly fitted or top-dose-only effect, or another doubt; inactive means no such curve, though single readings can be large; an effect the other way counts as inactive or inconclusive.

Cn1c(=O)n(CCCc2ccccc2)c(=O)c2c1nc1n2CCN1c1ccc(F)cc1	none (no result: PLK1 PBD inh, PI5P4K alpha inh)
Cn1nnc(NC(=S)NC(=O)c2cccc3ccccc23)n1	JMJD2A Tudor 2.8µM
Cc1ccc(Cl)cc1N1CCN(C(=O)c2cn(C)c3ccc(S(=O)(=O)N4CCCCC4)cc3c2=O)CC1	none (no result: PLK1 PBD inh, PI5P4K alpha inh, BAZ2B block)
C(/C=C/c1ccco1)=N/N1CCN(c2ccccc2)CC1	HP1b chromo inh inconclusive, JMJD2A Tudor inconclusive, BAZ2B block 28.2µM
COc1cc(-c2nc(-c3ccccc3)c(-c3ccc(Br)cc3)[nH]2)cc(OC)c1O	HP1b chromo inh inconclusive, JMJD2A Tudor 44.7µM, BAZ2B block 28.2µM (no result: PLK1 PBD inh, PI5P4K alpha inh)
CSC1=NSC2=NC(=O)/C(=C/c3coc4ccc(O)cc4c3=O)C(=N)N12	PLK1 PBD inh inconclusive, JMJD2A Tudor inconclusive, PI5P4K alpha inh -74, BAZ2B block inconclusive
COc1ccc(C2CC(c3cccc(OC)c3)n3nc(N)nc3N2)cc1 (configuration not stated)	none
Cc1ccccc1Cn1ccn(-c2ccc(F)c(F)c2)c(=O)c1=O	none (no result: PLK1 PBD inh, PI5P4K alpha inh)
COc1ccc2[nH]c(C(=O)N3CCNCC3)cc2c1OC	none
NS(=O)(=O)c1ccc(NC(=O)Cc2cccs2)cc1	none
C=CCn1c(CNC(=O)c2cccs2)n[nH]c1=S	JMJD2A Tudor inconclusive
CC[C@]12c3[nH]c4cc(-c5ccco5)ccc4c3CCN1C(=O)[C@@H](CC(=O)NCCCOC)C[C@@H]2C(=O)N1CCN(C(=O)c2ccco2)CC1	PLK1 PBD inh 21.2µM, JMJD2A Tudor inconclusive, PI5P4K alpha inh inconclusive (no result: BAZ2B block)
Cc1cc(C)c(NC(=O)CN(C)S(=O)(=O)c2ccc3c(c2)n(C)c(=O)c(=O)n3C)c(C)c1	PLK1 PBD inh inconclusive, JMJD2A Tudor inconclusive
COc1ccccc1N1CCN(/N=C/c2ccc([N+](=O)[O-])cc2)CC1	HP1b chromo inh inconclusive, JMJD2A Tudor 28µM, BAZ2B block 18µM
CCOC(=O)C1=C(C)N(CCCC(=O)O)C(=O)NC1c1ccccc1OS(=O)(=O)c1ccc(C)cc1 (configuration not stated)	PI5P4K alpha inh -85
O=C(N/N=C/c1ccoc1)c1ccc(Br)cc1	BAZ2B block inconclusive
CCOc1ccccc1/C=N/n1c(COc2ccccc2)n[nH]c1=S	PLK1 PBD inh inconclusive, JMJD2A Tudor inconclusive, BAZ2B block inconclusive
Cc1ccc2[nH]c3c(=O)n(CC(=O)N(C)Cc4ccccc4)ncc3c2c1	none (no result: PLK1 PBD inh, PI5P4K alpha inh)
O=C(O)C1=NN(c2ccccc2)C(=O)CC1	BAZ2B block inconclusive
COC(=O)C1=C(C)N(CCCC(=O)O)C(=O)NC1c1ccccc1OS(=O)(=O)c1ccc([N+](=O)[O-])cc1 (configuration not stated)	PI5P4K alpha inh -105 (no result: KAT2A inh, BAZ2B block)
CCOC(=O)N1CCN(S(=O)(=O)N2CCCC(C(=O)NCc3cc(Br)ccc3OC)C2)CC1 (configuration not stated)	BAZ2B block inconclusive
O=C(C1CCN(S(=O)(=O)c2ccccc2)CC1)N1CCCCCC1	none
Nc1cc(=O)n(Cc2ccco2)c(=S)[nH]1	none (no result: HP1b chromo inh, KAT2A inh, JMJD2A Tudor, BAZ2B block)
CN(Cc1ccccc1)C(=O)c1ccc(NC(=O)Cc2ccc(NC(=O)C3CCCN(C(=O)CCc4ccccc4)C3)cc2)cc1 (configuration not stated)	none (no result: KAT2A inh, BAZ2B block)
S=C(c1ccc(-c2ccccc2Cl)o1)N1CCOCC1	HP1b chromo inh inconclusive, PLK1 PBD inh 5.3µM, JMJD2A Tudor 40µM, BAZ2B block 40µM (no result: PI5P4K alpha inh)
CS(=O)(=O)C1=C(O)C(=O)N(CCCC(=O)O)C1c1ccccc1F (configuration not stated)	JMJD2A Tudor 50.1µM
CC(NC(=O)CN1C(=O)NC(C)(c2cccc3ccccc23)C1=O)c1ccccc1 (configuration not stated)	none
CCN(CC)C(=O)Cn1cc(SCC(=O)Nc2cc(C)on2)c2ccccc21	PLK1 PBD inh inconclusive, JMJD2A Tudor 89.1µM
CCOC(=O)c1[nH]c(C)c(C)c1C	PLK1 PBD inh inconclusive, JMJD2A Tudor 79µM, BAZ2B block inconclusive
Cc1ccc(C(C)(C)C)c(OCCN2CCCC2)c1	JMJD2A Tudor 3.98µM, BAZ2B block 50.1µM
Cc1csc2c(=O)sc(NC(=O)c3cccs3)nc12	KAT2A inh inconclusive, BAZ2B block 50µM
CCOc1ccc(NS(=O)(=O)c2ccc(OCC)c3ncccc23)cc1	none (no result: PI5P4K alpha inh)
CCN(CC)CCN1C(=O)/C(=C\c2ccc(Cl)c([N+](=O)[O-])c2)SC1=Nc1ccc(OC)cc1	HP1b chromo inh 11µM, JMJD2A Tudor 18µM, BAZ2B block 10µM
COC(=O)CCC(=O)Nc1sc(C)c(C)c1C(N)=O	HP1b chromo inh inconclusive, PLK1 PBD inh 4.7µM, JMJD2A Tudor inconclusive
COc1cccc(NC(c2nnc(-c3ccccc3)o2)c2ccc(F)cc2Cl)c1 (configuration not stated)	none (no result: PLK1 PBD inh, PI5P4K alpha inh)

Bioassay records deposited in PubChem by National Center for Advancing Translational Sciences (NCATS).
